Laboratory results as given in ChEMBL document CHEMBL3988442, “University of Dundee, Small-Polar-MMV Screening Library” (2021).
Among all 48,000 compounds or so, about 13,000 (27%) showed an effect of 50% or more. The list shows a part of the results.

What follows are compounds tested on Wolbachia pipientis (assay: Anti-Wolbachia Cell-Based Screen). Settings: 5 µM.
Assay type: functional
Set-up: scale not given: in the data most compounds retested in dose-response had high values

| SMILES | Percent Effect [%] |
| --- | --- |
| CCn1cc(CN2CC3CCCN3C[C@H]2C)c(C)n1 (stereo not given in full) | -10.13 |
| CN1C(Cn2cccn2)C[C@@H]2CN(C(=O)c3cccc(C#N)c3)CC[C@@H]21.O=C(O)C(F)(F)F.O=C(O)C(F)(F)F (stereo not given in full) | 118.1 |
| CCOc1ccc(Cl)c(C(=O)N(C)C)n1 | -5.446 |
| O=C(COCC(F)(F)F)NC1CCCc2cc(OC(F)F)ccc21 (stereo not given) | -1.083 |
| CN(C)c1ncccc1CNS(=O)(=O)c1cc(F)ccc1F | 114.6 |
| O=C(C1CCCC1)N1CC2(CCNC2)OCc2ccccc21 (stereo not given) | 106 |
| Cc1cc(C)n(C2CCCN(C(=O)COCC(F)(F)F)C2)n1 (stereo not given) | -14.38 |
| COCCNC(=O)[C@]12COC[C@H]1CN(c1cc(OC)ncn1)C2 | -2.209 |
| CCc1ccc(CCNc2ncnc3c2CCN(C(=O)C2CC2)C3)cc1 | -23.9 |
| Cc1ccc(S(=O)(=O)N2CCCCC(N3CCN(C)CC3)C2)cc1F (stereo not given) | -10.96 |
| Cc1ncc2c(n1)CN(CC(=O)Nc1nncs1)CC2 | 10.92 |
| Cc1ccc(CN2CCN(C(=O)C3CCC3)[C@@H]3CS(=O)(=O)C[C@@H]32)cc1C | 4.312 |
| CCCc1n[nH]c(C2CN(C(=O)Cc3ccc(C)nc3)CCO2)n1 (stereo not given) | -3.481 |
| CCCOCCN1CCC2(CC1)CC(=O)N(Cc1cc(F)cc(F)c1)C2 | 102.6 |
| CCOCC1CN(C(=O)Cc2ccccn2)Cc2c1cnn2C.O=C(O)C(F)(F)F.O=C(O)C(F)(F)F (stereo not given) | -14.09 |
| CCN(CC)C(=O)c1ccc(-c2ccsc2)nc1C | 7.441 |
| CC(=O)N1CCN(C(=O)NCCCc2cn[nH]c2C)CC1 | -4.106 |
| CCN(CC)Cc1ccc(C(=O)N2CCCC2c2cnn(C)c2)o1 (stereo not given) | 101.4 |
| O=C(NCc1ccc(-n2cncn2)nc1)c1ccc2c(c1)CCO2 | 2.792 |
| COc1ccc(NC(=O)NCC(C)N2CCc3ccccc32)cc1 (stereo not given) | 6.782 |
| CC(C)N[C@@H]1CO[C@H](CNC(=O)c2cccs2)[C@H]1O | 0.5301 |
| O=C(O)c1ccc(S(=O)(=O)Nc2ccc(Cl)c(F)c2)c(F)c1 | 4.995 |
| O=C(Cc1ccccc1)N1CCC2(CC1)CN(c1ncccn1)CCO2 | -17.85 |

| SMILES | Percent Effect [%] |
| --- | --- |
| CCn1cc(C(=O)N2CCCC(c3noc(C)n3)C2)cn1 (stereo not given) | 122 |
| O=C(CCC1CCN(C(=O)c2cc[nH]c2)CC1)NCc1cccc(Cl)c1 | 14.78 |
| CNC(=O)CN1CC[C@H]2CN(C(=O)c3ccoc3)C[C@H]2C1.O=C(O)C(F)(F)F | 90.52 |
| Cc1nc([C@@H]2C[C@@H]3CCN(Cc4cnn(C)c4)C[C@H]3O2)sc1C | -0.8686 |
| O=C1[C@H]2CC[C@H](CN(Cc3ccccc3OC(F)F)C2)N1CC1CC1 | -16.02 |
| CC(C)N1CCC(CN2CCn3nc(CNC(=O)N(C)C)cc3C2)CC1 | 6.322 |
| COc1cccc(CN2CCC3(CC2)CCN(C(=O)[C@@H]2CCCO2)C3)c1.O=C(O)C(F)(F)F | 105.3 |
| COCC1CCN(Cc2cc(O)c3c(C)ccc(C)c3n2)CC1 | 5.678 |
| CN(Cc1cnn(C)c1)C(=O)NCc1nnc2n1CCC2 | -11.71 |
| O=C(NC[C@H]1OC[C@@H](NCc2ccccn2)[C@@H]1O)N1CCOCC1 | -13.39 |
| CCN(C(=O)CN1CCCC1c1ccc(F)cc1)c1ccccc1C (stereo not given) | -2.599 |
| CCN(CC)CC[C@H]1CN(C(=O)c2ccc(F)cc2)CC[C@H]1CC(=O)O | 0.9693 |
| Cc1ccc(NC2CCN(C(=O)CCc3ccncc3)CC2)nn1 | 118.5 |
| Cc1nn(C)c(C)c1C1COCCN1C(=O)c1cc(F)ccc1F (stereo not given) | 96.87 |
| CC(O)CNCc1ccccc1C(F)(F)F.Cl (stereo not given) | -7.899 |
| Cn1ccnc1CN1C[C@H]2CN(S(=O)(=O)c3ccccc3)CCN2C1=O | 0.6101 |
| Cn1c(Cn2ccnc2)nnc1C1CCN(C(=O)c2ccncc2)CC1 | 74.15 |
| Cc1nc(N2CCOCC2)nc2c1CN(CC(=O)N(C)C)CC2 | -19.6 |
| Cc1nc(Cn2c3c(ccc2=O)CC(N)CC3)cs1 (stereo not given) | 90.15 |
| CC(C)COCc1cncc2c1CCN(Cc1cnn(C)c1)C2.O=C(O)C(F)(F)F.O=C(O)C(F)(F)F | -4.372 |
| CCNc1cc2c(nn1)CCN(C(=O)C1COc3ccccc3O1)C2 (stereo not given) | -8.562 |
| Cc1cccnc1CC(C)N(C)C(=O)c1cccs1 (stereo not given) | -6.366 |
| CC(C)N1CC[C@H]2[C@H](C[C@@H](Cn3cccn3)N2c2nccs2)C1.O=C(O)C(F)(F)F.O=C(O)C(F)(F)F.O=C(O)C(F)(F)F | 108.8 |

| SMILES | Percent Effect [%] |
| --- | --- |
| O[C@@H]1CN(Cc2ccncc2)C[C@H]1Oc1ccccc1 | 125.9 |
| CC(C)c1nc2c(n1C)CCN(CC(=O)Nc1cccnc1)C2 | 119.2 |
| COc1cnc(C2(O)CCN(C(=O)c3ccncc3)CC2)c(OC)n1 | -4.993 |
| O=C(c1cnccn1)N1C[C@@H]2CC[C@H](C1)N(C(=O)Cc1ccsc1)C2 | 0.9084 |
| CC(C)(C)c1cc(C[C@H]2CNCC[C@H]2CC(=O)Nc2ccccc2)no1 | -4.037 |
| CCOc1nnc(CN(CC)CC(=O)NC(C)(C)C)s1 | 93.91 |
| CCC(C)N(Cc1ccncc1)C(=O)CCSC (stereo not given) | -18.32 |
| CSC(C)C(=O)N(C)C1CCN(c2ccc(Cl)cc2)CC1 (stereo not given) | -5.322 |
| CCc1ccc(O)c(C(=O)NC2CCN(S(=O)(=O)CC)CC2)c1 | -4.06 |
| O=C(CCN1CCOC(C(F)(F)F)C1)NCc1cccc(Cl)c1 (stereo not given) | -5.951 |
| COc1ccc2[nH]cc(C(=O)N3C[C@@H](O)[C@H](N4CCCC4)C3)c2c1 | 103.4 |
| N#Cc1nccnc1N1CCC(C(O)c2cccs2)CC1 (stereo not given) | 6.256 |
| c1cnn(CC2CN(c3ncnc4sccc34)CCO2)c1 (stereo not given) | -13.3 |
| CC(C)c1nc(C2CCCN(C(=O)c3ccc4[nH]nnc4c3)C2)no1 (stereo not given) | 134.9 |
| COC(=O)c1ccc(N2CCC(c3ccccc3)CC2)nn1 | -9.28 |
| CN(C)CCNC(=O)Cn1cnc2cc(NC(=O)C3CC3)ccc21 | 109.1 |
| CN(C)C(=O)CN1CCO[C@H]2CN(Cc3cccc(F)c3)C[C@H]21 | 99.44 |
| Cc1noc([C@]23COC[C@H]2CN(C(=O)COC2CCCC2)C3)n1 | 97.21 |
| CN1CCC(Cc2nc(-c3cnccn3)n(C3CCS(=O)(=O)C3)n2)CC1 (stereo not given) | -23.71 |
| Cn1cc(CCNC(=O)N2CCCc3c(F)cccc32)cn1 | -24.48 |
| CC1CNC(=O)CCN1Cc1cc(O)c2cccc(F)c2n1 (stereo not given) | -25.66 |
| CN(C)C(=O)CO[C@H]1CN(Cc2cccc(C#N)c2)[C@@H]2COC[C@H]12.O=C(O)C(F)(F)F | -2.281 |
| NC(=O)c1cccc(CCNC(=O)N2CCCC2)c1 | -5.891 |

| SMILES | Percent Effect [%] |
| --- | --- |
| CN1CCN(Cc2cccnc2)C2(CCN(Cc3ccccn3)C2)C1=O.O=C(O)C(F)(F)F.O=C(O)C(F)(F)F.O=C(O)C(F)(F)F (stereo not given) | 9.415 |
| Cn1ccnc1CNC[C@H]1Cn2cc(-c3ccccc3)nc2CO1 | -17.11 |
| CC(C)N1CCC(CC(=O)NCCc2cc(O)ncn2)CC1 | -16.23 |
| CCC(Oc1ccc(N(C)S(C)(=O)=O)cc1)C(=O)NC (stereo not given) | 9.37 |
| CCOC(C)c1noc(CN2CCCN(c3ccccn3)CC2)n1 (stereo not given) | 3.417 |
| O=C(NCC1CCCN1Cc1ccccc1)NCC1(O)CCC1 (stereo not given) | 10.62 |
| CC(C)CN(Cc1ccccn1)Cc1ccccc1C(=O)O | -7.566 |
| Cc1ccc(NC(=O)NCC(c2cnn(C)c2)N(C)C)c(C)c1 (stereo not given) | -2.112 |
| COc1ccc(CN2CCCN(c3cc(C(N)=O)ccn3)CC2)cc1 | 15.11 |
| Cc1cc(C(=O)NC2CCc3c(ccc(=O)n3CCN(C)C)C2)no1 (stereo not given) | 93.45 |
| CCc1n[nH]c(C2CN(C(=O)CCn3ccccc3=O)CCO2)n1 (stereo not given) | 105.3 |
| O=C1[C@@H]2CN(Cc3cc4ccccc4o3)C[C@]2(C(=O)O)CN1CC1CC1 | -11.55 |
| CC(C)(C)n1nc(C2CC2)cc1C(=O)NCC1(C(N)=O)CCOCC1 | 3.596 |
| COCC(=O)N1CCC2(CC1)CC(N1CCOCC1)c1ccc(C)cc12 (stereo not given) | 6.475 |
| O=C(N[C@@H]1CCNC[C@H]1O)c1ccc(F)c(Cl)c1 | -18.82 |
| O=C(O)C(F)(F)F.O=C1[C@H]2CN(C3CCOC3)C[C@H]2CN1c1ccccc1 (stereo not given in full) | -7.814 |
| CCn1c(C)nnc1SCCNC(=O)c1cnc(N(C)C)nc1C | -11.93 |
| CC1(C)CNC(=O)c2nc(-c3nnn[nH]3)[nH]c2C1 | 23.12 |
| COc1cccc(CN2CCC3(CC(Nc4ccncn4)C3)C2)c1F (stereo not given) | 97.57 |
| CSc1ccc(C(CNC(C)=O)N2CCc3sccc3C2)cc1 (stereo not given) | 95.64 |
| CC(C)Oc1ncccc1CNC(=O)C1CCCN(C(=O)C2CC2)C1 (stereo not given) | -12.74 |
